The entries come from a sample that favours hits as a whole.
HT1080-NT tox – kills 2HG-producing HT-1080-NT fibrosarcoma cells. 360,000 tested, 1.6% active. HT-1080-NT fibrosarcoma viability, CellTiter-Glo ATP luminescence, 48 h. Potency, µM (series often up to 46.1 µM), for inactives: top-dose activity, negative = less viability, usual class: cytotoxic;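 also: NT is the 2HG producing partner of a matched IDH1 knockdown line; potency is read from the fitted curve at half-maximal effect; 0% = DMSO-treated cells and -100% = media-only wells without cells; nearly all actives have a fitted effect of over 55% in size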
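Fibrosarcoma NT cells, 750 per well in 5% FBS RPMI, were exposed to compound for 48 hours. Viability: CellTiter-Glo luminescence.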
IL1B secr inh – inflammasome signaling inhibition, IL-1 beta readout | THP-1 LPS/ATP IL-1B secretion, AlphaLISA, 16 h; stronger effect = lower value | activity change, % at 57.5 µM | 360,000 tested, 4.7% active; in the data active = activity change below about -50%; inconclusive = mostly about -30% to -49%
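THP-1 cells pretreated 1 hr with compounds (up to 57.5 uM final), then stimulated with LPS (250 ng/mL final) plus ATP (1.25 mM final); secreted IL-1B measured by AlphaLISA after 16 hr, decreased signal indicating inhibition.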
ALOX12 inh – inhibitors of human 12S-lipoxygenase ALOX12; purified 12hLO, xylenol orange hydroperoxide absorbance; Potency, µM (highest dose often 108 µM), inactives show at the top dose activity change, negative = inhibition, actives largely listed as inhibitors; 580,000 tested, 1.1% active; also: potency is read from the fitted curve at half-maximal effect
Target sequence (P18054 whole entry, looked up): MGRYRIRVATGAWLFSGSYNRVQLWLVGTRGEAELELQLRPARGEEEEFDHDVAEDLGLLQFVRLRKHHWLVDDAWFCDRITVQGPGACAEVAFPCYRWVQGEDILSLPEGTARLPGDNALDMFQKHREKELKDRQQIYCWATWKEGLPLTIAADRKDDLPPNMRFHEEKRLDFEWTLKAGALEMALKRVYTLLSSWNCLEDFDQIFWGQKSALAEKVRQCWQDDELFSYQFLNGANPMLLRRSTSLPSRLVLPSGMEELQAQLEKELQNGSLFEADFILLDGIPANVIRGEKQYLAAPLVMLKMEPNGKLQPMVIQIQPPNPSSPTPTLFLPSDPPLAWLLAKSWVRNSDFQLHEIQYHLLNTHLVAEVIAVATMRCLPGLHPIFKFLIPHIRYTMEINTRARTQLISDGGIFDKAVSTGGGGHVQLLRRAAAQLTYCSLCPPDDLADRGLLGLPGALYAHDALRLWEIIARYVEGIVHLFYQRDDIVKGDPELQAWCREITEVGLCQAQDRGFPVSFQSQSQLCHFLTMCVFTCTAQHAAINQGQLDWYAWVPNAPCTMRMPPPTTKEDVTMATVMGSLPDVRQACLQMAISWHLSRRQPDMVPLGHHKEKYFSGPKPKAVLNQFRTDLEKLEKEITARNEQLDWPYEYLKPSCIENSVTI
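Purified human 12hLO at 150 nM in 25 mM Hepes, 0.01% Triton X-100, pH 7.0, preincubated 15 min at room temperature with compound. Reaction started with 40 uM arachidonic acid, 30 min at room temperature. Hydroperoxide measured by Fe-xylenol orange, 573/405 nm absorbance ratio.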
HT1080 IDH1KD tx – HT-1080 IDH1 knockdown cell toxicity (counter line); HT-1080 IDH1 knockdown viability, ATP luminescence, 48 h; Potency, µM (doses to about 46.1 µM), for inactives: at the highest dose activity, negative = toxicity, hits mostly cytotoxic; 360,000 tested, 2% active; AID 686971;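 also: potency is read from the fitted curve at half-maximal effect; 0% = DMSO wells and -100% = cell-free medium wells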
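Assay cells: HT-1080 with IDH1 knockdown, 750 per well, RPMI/5% FBS. Exposure: 48 h at 37 °C following 2 h pre-incubation. Read: CellTiter-Glo luminescence; fitted concentration-response, curve class assigned.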
DT40 TDP1 CPT – growth inhibition of DT40 Tdp1-/-;hTDP1 cells with camptothecin (screen for TDP1 inhibitors). chicken DT40 Tdp1-/-;hTDP1 cells + 20 nM CPT, ATP luminescence, 48 h. Potency, µM (top dose mostly 46.2 µM), for the others: at the top dose activity change, negative = growth inhibition, actives largely listed as inhibitors. 420,000 tested, 12% active; also: potency is read from the fitted curve at half-maximal effect; nearly all actives have a fitted effect of over 55% in size
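Chicken DT40 Tdp1-/- cells complemented with human TDP1, 400 cells/well, exposed to compounds plus 20 nM camptothecin for at least 48 h at 37 C; viability read as ATP content by CellTiter-Glo luminescence.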
TDP1 cell noCPT – qHTS for Inhibitors of human tyrosyl-DNA phosphodiesterase 1 (TDP1): qHTS in cells in absence of CPT | DT40 Tdp1-/- hTDP1 cells, no CPT, ATP luminescence, 48 h | Potency, µM (series often up to 46.2 µM), for the others: at the highest dose activity change, negative = growth inhibition, most hits filed as inhibitors | 420,000 tested, 15% active | AID 686978, 2013; also: potency is read from the fitted curve at half-maximal effect; nearly all actives have a fitted effect of over 55% in size
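DT40 Tdp1-/-;hTDP1 cells, no CPT (DMSO vehicle only), 400 cells/well; compounds pin-transferred; ≥48 hr, 37 °C; CellTiter-Glo 30 min RT dark, luminescence read.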
* = called active by the depositor; ? = inconclusive; nt = no result given; [ ] = remark or other dose. Unless noted, calls follow the shape of the dose curve; as a rule, active = well fitted curve in the direction sought with a large enough effect; inconclusive = small, poorly fitted or top-dose-only effect, or another doubt; inactive = no such curve, though single readings can be large; an effect the other way counts as inactive or inconclusive. Unless noted, % is scaled to controls: 0 for no effect and ±100 for the full control effect.

SMILES	HT1080-NT tox	IL1B secr inh	ALOX12 inh	HT1080 IDH1KD tx	DT40 TDP1 CPT	TDP1 cell noCPT
Cc1cccc(C)c1Nc1c(-c2ccccc2F)nc2ccccn12	nt	nt	-3%	nt	nt	nt
CC(=O)Nc1cc(-c2cccc(C(=O)NCCO)c2)cn2c(-c3cccc(C(F)(F)F)c3)cnc12	23µM*	-14	-5%	?	18µM*	23µM*
Cn1cc(C(=O)c2ccc(F)cc2)cc1-c1nc2ccccc2n1C	-10%	-29	0%	0%	?	16µM*
CCN(CC)c1ccc(/C=N/NC(=S)NCc2ccccc2)cc1	7%	30	?	3%	?	16µM*
CCCCC(NC(C)=O)c1nc2ccccc2[nH]1 (stereo unspecified)	2%	16	3%	-7%	1%	-6%
C/C(=N\Nc1nc(C)cc(-c2ccccc2)n1)c1ccc(C)o1	0%	-2	0%	-10%	?	4.6µM*
Cc1ccccc1Cn1cnc2ccccc21	3%	-10	0%	-11%	18µM*	21µM*
CSc1nc(N)nc2c1ncn2CC(=O)Nc1ccc(C)c(C)c1	-4%	24	-4%	-1%	13µM*	15µM*
c1ccc2c(c1)c1c(c3ccccc32)CN2CCCC2C1 (stereo unspecified)	?	-97*	?	23µM*	5.2µM*	8.2µM*
Cc1ccc2nc(-c3ccncc3)c(NC3CCCCC3)n2c1	14%	17	-4%	12%	23µM*	?
COc1cccc([S+](=O)([O-])N2CCC(N3Cc4ccccc4C3=O)CC2)c1	nt	nt	4%[6.33 µM]	nt	nt	nt
CC1=C(NCCc2ccccc2)CCC1=O	-1%	38	0%	1%	21µM*	21µM*
CCC1CCCCN1S(=O)(=O)c1ccc(NC(=O)c2cc(=O)c3c(C)cc(C)cc3o2)cc1 (stereo unspecified)	nt	nt	-10%	nt	-27%	15µM*
CC(C)c1noc(-c2cn(C3CCCN(C(=O)c4ccc(F)cc4Cl)C3)nn2)n1 (stereo unspecified)	nt	nt	-14%	nt	nt	nt
O=C(c1ccncc1)N1CCCC(CCc2ccc(F)cc2)C1 (stereo unspecified)	nt	nt	33%	nt	nt	nt
CCOC(=O)c1cc2c(=O)n3ccccc3nc2n(CC2CCCO2)c1=NC(=O)c1ccccc1OCC (stereo unspecified)	nt	nt	3%	nt	16µM*	15µM*
CCCn1ccc2c(OCC(=O)Nc3ccc(C(F)(F)F)cc3)cccc2c1=O	nt	nt	?	nt	-12%	?
CN1CCN(c2ncnc3c2[nH]c2ccc(F)cc23)CC1	0%	-21	15%	-23%	?	?
Cc1ccc(CNS(=O)(=O)c2ccc(N3CCCCS3(=O)=O)cc2)cc1	nt	nt	-13%	nt	12µM*	16µM*
O=C(NC[C@H]1OC[C@@H](NCc2cnc[nH]2)[C@@H]1O)c1cccs1	nt	nt	15%[176 µM]	nt	nt	nt
Cc1ccc(OCC(=O)Nc2cc(-c3nc4ccccc4[nH]3)ccc2C)c(C)c1	nt	nt	-21%	nt	nt	nt

Screening results (PubChem BioAssay)
